Data from PubChem BioAssay.

What follows are molecules tested against Follistatin (Homo sapiens) (UniProt P19883) (assay: follistatin binders on small-molecule microarrays, primary screen, biochemical, small-molecule microarray, 635/667 nm fluorescence (AID 1132)). Details: FST binding, 635 nm fluorescence, higher = more signal.
Chain of Follistatin (Homo sapiens) (P19883 whole entry, looked up): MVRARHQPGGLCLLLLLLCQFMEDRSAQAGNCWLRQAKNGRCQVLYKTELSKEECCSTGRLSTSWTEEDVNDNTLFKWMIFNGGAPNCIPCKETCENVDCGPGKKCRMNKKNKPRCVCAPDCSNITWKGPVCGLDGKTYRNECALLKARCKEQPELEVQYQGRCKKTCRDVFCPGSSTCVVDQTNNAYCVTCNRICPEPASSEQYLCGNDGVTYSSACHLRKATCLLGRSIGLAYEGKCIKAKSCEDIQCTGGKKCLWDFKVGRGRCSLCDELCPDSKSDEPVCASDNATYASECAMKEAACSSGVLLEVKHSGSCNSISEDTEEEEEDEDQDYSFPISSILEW

**Q.** For `COc1cc(CO)ccc1OC(C)=O`, which composite z-score is on record?
**A.** 1.07

**Q.** Which composite z-score does the source give for `COc1ccc(C#Cc2ccc3c(c2)[C@]2(C(=O)N3)[C@H](c3ccc(O)cc3)N3[C@H](c4ccccc4)[C@H](c4ccccc4)OC(=O)[C@H]3[C@@H]2C(=O)N2CCCCCCC2)cc1` here?
**A.** 1.49

**Q.** For `CN1C=C(C(=O)OCCS(C)(=O)=O)C(C(=O)OCCS(C)(=O)=O)=CC(CCCO)=CC1C1CC1` (stereo not given), which composite z-score is on record?
**A.** 0.186

**Q.** Which composite z-score does the source give for `COCCOC(=O)N1C(=O)[C@@]2(c3cc(C#CCC(C(=O)OC)C(=O)OC)ccc31)[C@H](c1ccc(O)cc1)N1[C@H](c3ccccc3)[C@H](c3ccccc3)OC(=O)[C@H]1[C@@H]2C(N)=O` here?
**A.** 0.857

**Q.** How did the composite z-score turn out when `COc1ccc(NN2C(C(O)c3ccc(OC)c(OCc4ccccc4)c3)C=CC3C(=O)N(C4CCCCC4)C(=O)C32)cc1` (stereo not given) was run?
**A.** 1.29

**Q.** With `CC(C)N1CC=CC23O[C@@H]4C=CCOC(=O)[C@@H]4[C@H]2C(=O)N(CCO)[C@@H]3C1=O` (stereo not given in full) as the molecule, how does the composite z-score read?
**A.** -0.22

**Q.** With `O=C1c2ccccc2[C@@]2(Cc3ccccc3N(Cc3ccccc3)C2=O)[C@H](c2ccc(CO)cc2)N1C1CCCCC1` as the molecule, how does the composite z-score read?
**A.** 1.02

**Q.** With `CO[C@H]1O[C@H](CO)[C@@H](OC(=O)Nc2ccc3c(c2)OCO3)[C@H](OC(=O)Nc2ccccc2)[C@H]1OC(=O)Nc1ccccc1` as the molecule, how does the composite z-score read?
**A.** 1.32

**Q.** Which composite z-score does the source give for `CC(C)C[C@@H]1NC(=O)[C@@H]2C[C@H](C(=O)NCCCCCC[N+](C)(C)C)[C@H](c3ccc(O)cc3)N2C1=O` here?
**A.** 1.18

**Q.** How did the composite z-score turn out when `N#Cc1ccc(NN2C(C(O)C3CCCCC3)C=CC3C(=O)N(c4ccccc4)C(=O)C32)cc1` (stereo not given) was run?
**A.** 1.27

**Q.** How did the composite z-score turn out when `O=c1oc(-c2ccccc2)nc2cc(Br)ccc12` was run?
**A.** 0.405

**Q.** `COC(=O)[C@@]1(Cc2ccc(OC)cc2)[C@H]2c3cc(C(=O)N(C)C)n(Cc4c(OC)[nH]cc(C)c4=O)c3C[C@H]2CN1C(=O)c1ccccc1` was tested. Which composite z-score did it give?
**A.** 0.326

**Q.** For `CC(C)NC(=O)[C@@H]1c2ccccc2C(=O)N(Cc2ccccc2)[C@H]1c1ccc(CO)cc1`, which composite z-score is on record?
**A.** -0.797

**Q.** For `O=C1C=CC(=O)[C@@H]2CC(COc3ccccc3)=C3[C@@H](CCc4ccccc4)OB(O)C[C@@H]3[C@H]12`, which composite z-score is on record?
**A.** 1.08

**Q.** Which composite z-score does the source give for `C=CCC(OC(C)=O)[C@@H]1[C@@H](N(Cc2cccc3ccccc23)C(=O)c2cccc3ccccc23)c2cc(OCCCO)ccc2N1C(=O)c1ccc2ccccc2n1` (stereo not given in full) here?
**A.** 1.05

**Q.** With `O=C1[C@]2(CO)C=C(Br)[C@@H](C[C@@H]2c2ccccc2)[C@@]12CO2` as the molecule, how does the composite z-score read?
**A.** 0.518

**Q.** With `COCC1=C2[C@@H](CCc3ccccc3)OB(O)C[C@@H]2[C@@H]2C(=O)N(Cc3ccccc3)C(=O)[C@@H]2C1` as the molecule, how does the composite z-score read?
**A.** 0.193

**Q.** How did the composite z-score turn out when `CCOC(=O)C1=CC[C@@H](c2ccccc2)N(S(=O)(=O)c2ccc(C)cc2)[C@H]1C(=O)OCC` was run?
**A.** 0.305

**Q.** With `Cc1ccccc1C(O)C1C=CC2C(=O)N(C)C(=O)C2N1Nc1ccccc1` (stereo not given) as the molecule, how does the composite z-score read?
**A.** 0.459

**Q.** Which composite z-score does the source give for `C=CCC(OC(C)=O)[C@@H]1[C@@H](N(Cc2ccc(-c3ccccc3)cc2)C(=O)Cc2ccc(OC)cc2)c2cc(OCCCO)ccc2N1C(=O)c1ccc2ccccc2n1` (stereo not given in full) here?
**A.** 0.45

**Q.** `CCN(CC)c1ccc(N2CC=CC34O[C@@H]5C=CCCOC(=O)C5[C@H]3C(=O)N(CCCCCO)[C@@H]4C2=O)cc1` (stereo not given in full) was tested. Which composite z-score did it give?
**A.** -0.0495

**Q.** How did the composite z-score turn out when `C[C@]1(C(=O)NCc2ccccc2)c2ccccc2C(=O)N(Cc2ccc(OC(F)(F)F)cc2)[C@H]1c1ccc(CO)cc1` was run?
**A.** 0.49

**Q.** How did the composite z-score turn out when `CC(=O)Nc1cc(Br)ccc1C(=O)O` was run?
**A.** 0.0564

**Q.** `COC(=O)C[C@H]1O[C@]2(C(=O)N(Cc3ccccc3)c3ccc(NC(C)=O)cc32)[C@@H](C)[C@@H]1[Si](C)(C)c1ccc(OC)cc1` was tested. Which composite z-score did it give?
**A.** 0.528

**Q.** Which composite z-score does the source give for `COCCOC(=O)N1C(=O)[C@@]2(c3cc(C#CCC(C(=O)OC)C(=O)OC)ccc31)[C@H](C(=O)N1CCN(c3ncccn3)CC1)[C@H]1C(=O)O[C@H](c3ccccc3)[C@H](c3ccccc3)N1[C@@H]2c1ccc(OCCO)cc1` here?
**A.** 1.24

**Q.** How did the composite z-score turn out when `O=c1cccc(C=Cc2ccccc2)o1` was run?
**A.** -0.723

**Q.** Which composite z-score does the source give for `CCCCC(CC)C(O)C1C=CC2C(=O)N(c3ccccc3)C(=O)C2N1Nc1ccccc1` (stereo not given) here?
**A.** 0.858

**Q.** Which composite z-score does the source give for `COc1ccc([Si](C)(C)[C@@H]2[C@@H](CC(=O)N(CCO)Cc3ccccc3)O[C@]3(C(=O)N(C)c4ccccc43)[C@H]2C)cc1` here?
**A.** 1.44

**Q.** How did the composite z-score turn out when `CC(C)C[C@@H]1NC(=O)[C@H]2C[C@@H](C(=O)NCCCCCNC(=O)CS)[C@@H](c3cccc(OCCO)c3)N2C1=O` was run?
**A.** 1.44

**Q.** With `O=C(OCCF)C1=CCC(c2cccc(Cl)c2)O1` (stereo not given) as the molecule, how does the composite z-score read?
**A.** 0.134

**Q.** Which composite z-score does the source give for `O=C(O)[C@@]1(Cc2ccccc2)N=C(c2ccc(OCCCO)cc2)O[C@H]1c1ccccc1` here?
**A.** 0.572

**Q.** How did the composite z-score turn out when `CO[C@H]1O[C@H](CO)[C@@H](OC(=O)Nc2ccc(Oc3ccccc3)cc2)[C@H](OC(=O)Nc2ccccc2)[C@H]1OC(=O)Nc1ccccc1` was run?
**A.** 1.07

**Q.** How did the composite z-score turn out when `O=C(CS)NCCCCCCNC(=O)[C@H]1C[C@H]2C(=O)NCC(=O)N2[C@H]1c1ccc(O)cc1` was run?
**A.** 1.11

**Q.** With `COCCOC(=O)N1C(=O)[C@@]2(c3cc(C#CCCO)ccc31)[C@H](c1ccc(O)cc1)N1[C@H](c3ccccc3)[C@H](c3ccccc3)OC(=O)[C@H]1[C@@H]2C(N)=O` as the molecule, how does the composite z-score read?
**A.** 0.931

**Q.** Which composite z-score does the source give for `CC(C)(C)N1CC=CC23O[C@@H]4/C=C\CCCOC(=O)C4[C@H]2C(=O)N(CCO)[C@@H]3C1=O` (stereo not given in full) here?
**A.** -0.993
